Assay outcomes: PubChem BioAssay, National Center for Advancing Translational Sciences (NCATS)
DT40 TDP1 CPT – DT40-hTDP1 cell growth loss with CPT. chicken DT40 Tdp1-/-;hTDP1 cells + 20 nM CPT, ATP luminescence, 48 h. Potency, µM (titrated, usually from 46.2 µM), inactives show top-dose activity change, negative = growth inhibition, most hits filed as inhibitors. 420,000 compounds, 12% hits; also: potency is read from the fitted curve at half-maximal effect; nearly all actives have a fitted effect of over 55% in size
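Cell growth measured by CellTiter-Glo luminescence after a minimum 48 h, 37 C compound exposure with 20 nM CPT in Tdp1-knockout DT40 cells stably expressing hTDP1, seeded 400/well; qHTS titration format.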
HT1080 IDH1KD tx – toxicity to HT-1080 IDH1 knockdown cells (counter line). HT-1080 IDH1 knockdown viability, ATP luminescence, 48 h. Potency, µM (doses to about 46.1 µM), for the others: at the top dose activity, negative = toxicity, most hits filed as cytotoxic. 360,000 compounds, 2% hits;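 also: potency is read from the fitted curve at half-maximal effect; 0% = DMSO wells and -100% = cell-free medium wells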
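Using the IDH1-knockdown HT-1080 line run in the same batch and compound series as the NT line, viability after 48 h at 37 °C was determined by CellTiter-Glo luminescence and expressed as % activity.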
HT1080-NT tox – kills 2HG-producing HT-1080-NT fibrosarcoma cells; Potency, µM (highest dose often 46.1 µM), without a hit: top-dose activity, negative = less viability, hits mostly cytotoxic; HT-1080-NT fibrosarcoma viability, CellTiter-Glo ATP luminescence, 48 h; 360,000 compounds, 1.6% hits;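 also: NT is the 2HG producing partner of a matched IDH1 knockdown line; potency is read from the fitted curve at half-maximal effect; 0% = DMSO-treated cells and -100% = media-only wells without cells; nearly all actives have a fitted effect of over 55% in size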
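Read-out is CellTiter-Glo luminescence after 10 minutes at room temperature, following 48 hours' compound treatment of HT-1080-NT cells (750 cells/well, RPMI, 5% FBS, 37 degrees C).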
IL1B secr inh – inflammasome signaling inhibition, IL-1 beta readout; activity change, % at 57.5 µM; THP-1 LPS/ATP IL-1B secretion, AlphaLISA, 16 h; stronger effect = lower value; 360,000 compounds, 4.7% hits; in the data active = activity change below about -50%; inconclusive = mostly about -30% to -49%
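THP-1 cells pretreated 1 hr with compounds (up to 57.5 uM final), then stimulated with LPS (250 ng/mL final) plus ATP (1.25 mM final); secreted IL-1B measured by AlphaLISA after 16 hr, decreased signal indicating inhibition.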
TDP1 cell noCPT – qHTS for Inhibitors of human tyrosyl-DNA phosphodiesterase 1 (TDP1): qHTS in cells in absence of CPT; DT40 Tdp1-/- hTDP1 cells, no CPT, ATP luminescence, 48 h; Potency, µM (series often up to 46.2 µM), without a hit: at the top dose activity change, negative = growth inhibition, actives largely listed as inhibitors; 420,000 compounds, 15% hits; AID 686978, 2013; also: potency is read from the fitted curve at half-maximal effect; nearly all actives have a fitted effect of over 55% in size
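DT40 Tdp1-/-;hTDP1 cells, no CPT (DMSO vehicle only), 400 cells/well; compounds pin-transferred; ≥48 hr, 37 °C; CellTiter-Glo 30 min RT dark, luminescence read.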
ELG1 DNA repair – ELG1-dependent DNA repair inhibition; Potency, µM (doses to about 46.1 µM), inactives show top-dose activity change, negative = inhibition, actives largely listed as inhibitors; 330,000 compounds, 2.3% hits; AID 504467; HEK293T ELG1-luciferase reporter, luminescence, 16 h; DNA damage induced by 5-fluorouridine; also: potency is read from the fitted curve at half-maximal effect; nearly all actives have a fitted effect of over 55% in size
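DMSO vehicle served as the neutral condition. Each well held 2,000 cells given 5-fluorouridine plus compound; after 16 hr at 37 °C/5% CO2, ONE-Glo was added and luciferase measured 30 min later.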
* = called active by the depositor; u = inconclusive; x = no result shown; [ ] = remark or other dose. This is a sample that favours compounds with a hit; in the whole collection about 19% have one here. Unless noted, calls follow the shape of the dose curve; as a rule, active = well fitted curve in the direction sought with a large enough effect; inconclusive = small, poorly fitted or top-dose-only effect, or another doubt; inactive = no such curve, though single readings can be large; an effect the other way counts as inactive or inconclusive. Unless noted, % is scaled to controls: 0 for no effect and ±100 for the full control effect.

SMILES	DT40 TDP1 CPT	HT1080 IDH1KD tx	HT1080-NT tox	IL1B secr inh	TDP1 cell noCPT	ELG1 DNA repair
CCC(C(=O)Nc1ccc(C(=O)OC)cc1)n1c(=O)c(-c2ccccc2NC(C)=O)nc2ccccc21 (configuration not stated)	14.6µM*	x	x	x	3.26µM*	x
CNc1ncncc1-c1ccccc1CN(C)C	3.7%	x	x	x	-6.1%	x
CCCC(=O)Nc1cccc(S(=O)(=O)N(C)c2ccccc2)c1	16.4µM*	1.5%	6.2%	3.1	u	-15.0%
CCC(Sc1nnc(-c2ccc(C)c(Cl)c2)n1CC)C(=O)Nc1nccs1 (configuration not stated)	18.4µM*	-24.7%	-4.4%	-2.1	14.6µM*	u
CC(C)C[C@@H](CNCC(=O)[C@H](Cc1ccccc1)NC(=O)c1[nH]cnc1C(=O)N[C@H](CN)CC(C)C)NC(=O)c1nc[nH]c1C(=O)N[C@@H](CC(=O)O)C(=O)O	-0.2%	3.7%	2.3%	1.9	-6.7%	x
CC(=O)Nc1ccc(S(=O)(=O)N2CCC(c3nc4c(nnn4Cc4ccccc4Cl)c(=O)[nH]3)CC2)cc1	25.7%	-16.4%	-26.6%	-50.8*	16.2%	u
Cc1ccc(C(=O)Nc2ccc(SC(F)F)cc2)s1	u	-16.3%	-2.9%	-59.3*	u	u
CCn1c(SC(C)C(=O)OC)nnc1-c1c[nH]c2ccccc12 (configuration not stated)	u	1.0%	-2.3%	u	23.1µM*	-2.8%
COCCN(Cc1cc2cc3c(cc2[nH]c1=O)OCO3)C(=O)c1cccs1	x	x	x	x	x	-4.7%
CN1CCC2(CC1)N=C(c1ccc(F)cc1)C(=S)N2C(=O)c1ccc(C(C)(C)C)cc1	7.31µM*	u	u	u	5.8µM*	-4.5%
COc1ccc(C(=O)NCc2nc(-c3ccccc3NC(=O)c3cc(C)oc3C)oc2C)cc1F	25.4%	x	x	x	2.9%	x
Nc1ccn([C@@H]2O[C@H](C(=O)N3CCN(c4ccc(Cl)cn4)CC3)[C@@H](O)[C@H]2O)c(=O)n1	1.0%	16.4%	28.8%	-2.0	16.2%	x
Cn1c(=O)[nH]c(=O)c2c1nc(Br)n2CC(O)COc1ccccc1 (configuration not stated)	-1.1%	3.0%	2.5%	9.0	-17.6%	1.6%
CCc1nc(SCC(=O)Nc2ccc(F)cc2F)c2c(=O)n(C)c(=O)n(C)c2n1	u	4.1%	0.5%	0.0	u	-5.4%
CN1CCN(S(=O)(=O)c2ccc(C(F)(F)F)cc2)C(c2ccccc2)C1 (configuration not stated)	-17.6%	7.0%	2.9%	6.4	u	-3.8%
CC1Cc2cc(S(=O)(=O)N3CCN(c4cccc(Cl)c4)CC3)ccc2N1C(=O)C1CC1 (configuration not stated)	u	10.4%	15.3%	-19.4	u	u
O=C(c1cccs1)N1CCN(Cc2cccc([N+](=O)[O-])c2)CC1	10.8%	27.0%	23.4%	-53.0*	-27.9%	u
COc1cc(C(=O)NCC2(N(C)C)CCCCC2)ccc1OCc1ccccc1	8.7%	9.2µM*	u	-16.6	u	-6.0%
COc1cccc(CNS(=O)(=O)c2ccc(N3CCCCS3(=O)=O)cc2)c1	23.1µM*	x	x	x	16.4µM*	x
Cc1ccc2oc3c(c(=O)c2c1)C(c1cccc(Br)c1)N(Cc1ccco1)C3=O (configuration not stated)	u	3.6%	9.1%	0.0	20.6µM*	-1.7%
CCc1nnc(NC(=O)c2ccc(COc3ccccc3C)o2)s1	7.7%	5.5%	3.1%	54.1	-3.0%	9.1%
COc1ccc(CCNS(=O)(=O)c2ccc(N3CCCCS3(=O)=O)cc2)cc1	23.1µM*	x	x	x	20.6µM*	x
COCc1cc(C)nc(OCC(=O)N/N=C/c2ccc(C)cc2)c1C#N	11.6µM*	u	-26.2%	0.0	9.2µM*	-24.6%
CC1Nc2ncnc(N3CCc4ccccc4C3)c2N(Cc2ccc(Br)cc2)C1=O (configuration not stated)	16.4µM*	u	u	u	23.1µM*	-15.8%
O=[N+]([O-])c1cc([N+](=O)[O-])c(Oc2ccc(Cl)c3cccnc23)cc1NN1CCCCC1	u	1.1%	4.5%	-16.2	u	3.0%
SMILES	DT40 TDP1 CPT	HT1080 IDH1KD tx	HT1080-NT tox	IL1B secr inh	TDP1 cell noCPT	ELG1 DNA repair
NNC(=O)c1sccc1OCc1cccc(C(F)(F)F)c1	20.6µM*	-0.4%	-6.1%	-3.3	u	u
Cc1cccc(C)c1NC(=O)Cn1c(=O)n(Cc2ccc(C(=O)NCc3ccco3)cc2)c(=O)c2sccc21	20.6µM*	x	x	x	23.1µM*	x
CCOC(=O)Cn1c(S(=O)(=O)Cc2ccccc2Cl)nc(-c2ccccc2)c1-c1ccccc1	16.4µM*	u	u	-8.2	14.6µM*	u
CN(C)/C=N/c1nc2nccc(-c3cccc(Cl)c3)n2n1	u	7.8%	3.0%	-51.7*	-3.7%	-16.4%
COc1ccc(NC(=O)C2C3C=CC4(O3)C2C(=O)N(CCN2CCCCC2C)C4C(=O)NC2CCCCC2)cc1 (configuration not stated)	0.2%	-16.4%	-15.6%	-18.5	18.8%	u
Cc1ccc(C(=O)N/N=C2\CCc3ccccc32)c(C)c1	u	-2.4%	-3.5%	-5.3	u	u
Cc1ccc(Cl)cc1NC(=O)CN1C(=O)NC(C)(C2CC2)C1=O (configuration not stated)	-6.4%	0.4%	-1.5%	0.0	11.3%	-9.6%
CCOC(=O)c1cc(-c2ccc(OC)cc2)n(CCC(=O)Nc2nc3ccc(OCC)cc3s2)c1C	16.4µM*	x	x	x	9.2µM*	x
COc1ccccc1N(CC(=O)N1CCN(c2ccc(F)cc2)CC1)S(=O)(=O)c1ccc(C)cc1	25.9µM*	5.1%	1.0%	-0.1	18.4µM*	-11.9%
CC(=O)N(C(C)=O)S(=O)(=O)c1ccc(N=NN2CCOCC2)cc1	-22.4%	10.7%	8.9%	12.2	1.7%	18.3%
CCOC(=O)C1(Cc2ccc(Cl)cc2)CCN(Cc2nccn2CC)CC1	20.6µM*	-20.4%	-4.8%	-11.7	u	-10.5%
CC(C)(C)c1cccc(P(=O)(c2ccccc2)c2ccccc2)c1O	2.5%	-6.0%	-22.0%	-71.0*	-9.1%	-16.4%
